The values below come from PubChem BioAssay AID602393 (Broad Institute, 2012).

The whole screen tested about 350,000 compounds, of which about 7,000 (2%) were called active. This is one part of a sample in which actives are shown more often than they occur. Rule as the data show it: active = activation above about 40%; inconclusive = no clear call, values can overlap the other calls; inactive = below that.

The experiment can be described thus: raisers of Bmi1 knock-in reporter signal – mouse ES cells, Bmi1 luciferase knock-in, single point, esBAF inhibitor project, primary screen (AID 602393).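 Also: 0% = median of the plate's neutral control wells and 100% = double that signal; a rise in the Bmi1 reporter signal indicates esBAF inhibition.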 The settings on record: 24 h, at 12.5 µM, active compounds read high, 100% = twice the neutral-well signal.
As for `Cc1ccc(-c2csc(N(Cc3ccco3)C(=O)c3cccs3)n2)cc1`, the reporter increase is 2.94% (inactive).
Then `O=C(C[C@@H]1CC[C@H]2NC[C@H](O)COC[C@@H]2O1)NCCN1CCCCC1`, with 6.52% (inactive); and `COCC(=O)N[C@@H]1C=C[C@@H](CC(=O)N2CCCCC2)O[C@@H]1CO`, with 0.0415% (inactive).
With `CO[C@@H]1CN(C)C(=O)c2cc(NC(=O)C3CC3)ccc2OC[C@H](C)N(Cc2ccc(F)cc2)C[C@@H]1C` the figure was -2.84% (inactive); with `C[C@H]1CN([C@@H](C)CO)C(=O)c2cccc(NS(=O)(=O)c3ccc(F)cc3)c2O[C@@H]1CN(C)CC1CC1`, -4.49% (inactive).
With `CCc1ccc(NC(=O)Cn2nnc(C(=O)NCc3ccc4c(c3)OCO4)c2N)cc1` the figure was -0.239% (inactive).
With `O=C1c2ccccc2C(=O)N1CCOc1ccc(F)cc1`, the reporter increase is 60.3% (active).
With `c1ccc(-c2cc(-c3ccccc3)[nH]n2)cc1`, the reporter increase was 42.5% (active).
As to `CS(=O)(=O)Nc1ccc(C2=NN(S(C)(=O)=O)C(c3cccs3)C2)cc1` (stereo not given), the reporter increase was 58.2% (active).
Regarding `CC(C)Cc1ccc(-c2cc3nc(NCc4cccc(Cl)c4)ccn3n2)cc1`, the reporter increase was 79.4% (active).
As to `Cc1ccc(-n2c(SCC(=O)N3CCC(C(=O)O)CC3)nc3ccccc3c2=O)cc1C`, the reporter increase was 42% (active).
Take `Cc1ccnc(NC(=O)c2ccoc2C)c1`: the reporter increase is 25.4% (inactive).
As to `COc1ccccc1-c1ccc2c(c1)O[C@H](CN(C)C(=O)c1cccnc1)[C@@H](C)CN([C@H](C)CO)S2(=O)=O`, the reporter increase is 0.986% (inactive).
Turning to `CO[C@H]1CN(C)C(=O)c2cc(NS(C)(=O)=O)ccc2OC[C@@H](C)N(C)C[C@@H]1C`, the reporter increase was 0.827% (inactive).
For `Cc1noc(C)c1S(=O)(=O)N(C)C[C@@H]1Oc2ccc(NC(=O)Cn3cnnn3)cc2CC(=O)N([C@@H](C)CO)C[C@H]1C`, the reporter increase was -6.08% (inactive).
Turning to `Cc1ccc(-c2noc(CNC(=O)c3ccoc3C)n2)cc1`, the reporter increase was 1.49% (inactive).
Then `C(=N/N1CCN(c2ccccc2)CC1)/c1cccs1`, with 45.3% (active); and `CNC[C@H]1Oc2cc(C#CC(C)(C)O)ccc2S(=O)(=O)N([C@@H](C)CO)C[C@@H]1C`, with -0.555% (inactive); and `Cc1ccc(C(=O)Nc2ncccc2C)cc1S(=O)(=O)N1CCOCC1`, with 3.68% (inactive).
As for `CCS(=O)(=O)c1ccc(-c2cccc(NC(=O)c3ccc(Br)o3)c2)nn1`, the reporter increase is -4.52% (inactive).
Turning to `CN1c2ccc(-c3cccc(F)c3)cc2[C@H]2[C@H](CCN2C(=O)C2CCCC2)[C@@H]1CO`, the reporter increase was 2.05% (inactive).
With `FC(F)(F)c1ccnc(Oc2ccc(C3=NCCS3)cc2)c1`, the reporter increase was 45.6% (active).
Consider `CC(C)(c1ccccc1)c1ccc(OCCN2CCCC2)cc1`, for which the reporter increase was -18.8% (inactive).
With `O=C(C[C@H]1CC[C@@H]2[C@H](COC[C@@H](O)CN2Cc2cc(F)cc(F)c2)O1)NC1CCC1` the figure was 2.1% (inactive); with `CCCC(=O)Nc1ccc2c(c1)OC[C@H](C)N(S(=O)(=O)c1cn(C)cn1)C[C@@H](C)[C@H](OC)CN(C)C2=O`, -1.9% (inactive); with `CO[C@H]1CN(C)C(=O)c2cc(NS(C)(=O)=O)ccc2OC[C@@H](C)N(C(=O)NC(C)C)C[C@@H]1C`, -1.56% (inactive).
With `CCOC(=O)C1(Cc2ccccc2C)CCCN(S(C)(=O)=O)C1` (stereo not given), the reporter increase was -5.66% (inactive).
As to `CN(C)C(=O)CCc1ccc2c3c([nH]c2c1)[C@]1(C)[C@@H](C(=O)N2CCCCC2)C[C@H](CC(=O)NCCC2=CCCCC2)C(=O)N1CC3`, the reporter increase was 8% (inactive).
Take `CCC(=O)N1C[C@H](C)[C@H](OC)CN(C)C(=O)c2ccc(NC(=O)Nc3ccc(Cl)cc3)cc2OC[C@H]1C`: the reporter increase is 4.13% (inactive).
For the compound `CC1CCN(C(=O)c2ccc3c(=O)n4c(nc3c2)CCCCC4)CC1`, the reporter increase is 10.6% (inactive).
For `COc1ccc(S(=O)(=O)Nc2ccc3c(c2)C(=O)N([C@@H](C)CO)C[C@H](C)[C@@H](CN(C)C(=O)c2ccccc2)OCCCC[C@H](C)O3)cc1`, the reporter increase was -1.88% (inactive).
For the compound `COc1cc(Cl)ccc1OCc1cc(C(=O)N(C)CCc2c(C)n[nH]c2C)no1`, the reporter increase is 14.1% (inactive).
Consider `CN1c2ccc(C#Cc3cccnc3)cc2[C@@H]2[C@@H](CCN2S(=O)(=O)c2ccccc2)[C@H]1CO`, for which the reporter increase was 11.3% (inactive).
With `COC(=O)C[C@H]1CC[C@H](NC(=O)c2ccccc2)[C@@H](CO)O1` the figure was -1.98% (inactive).
Then `CN1CCN(C(=O)C[C@@H]2C[C@H]3c4cc(NC(=O)NC5CCCC5)ccc4O[C@H]3[C@H](CO)O2)CC1`, with 0.154% (inactive); and `O=C(NCC[C@H]1CC[C@H](NS(=O)(=O)c2ccccc2)[C@H](CO)O1)c1cc(Cl)cc(Cl)c1`, with 1.99% (inactive); and `COc1ccc(C2CC(c3ccccc3)=NN2C(=O)c2ccc(Cl)c([N+](=O)[O-])c2)cc1` (stereo not given), with -0.268% (inactive).
`Cc1ccc(Nc2nc(C)cc(C)c2C(N)=O)cc1`: the reporter increase was -0.241% (inactive).
Then `COc1ccc(C2=NN(C(=O)c3ccccc3C(=O)O)C(c3ccccc3O)C2)cc1` (stereo not given), with 74.8% (active); and `O=C(Nc1ccc(OCCO)cc1)c1csc([C@H]2C[C@H](O)[C@@H](CO)O2)n1`, with 0.832% (inactive).
On to `O=C(NCc1ccccn1)Nc1ccc(Cl)cc1`, for which the reporter increase was 21.5% (inactive).
As to `CCNC(=O)[C@@H]1[C@@H](CO)[C@@H]2Cn3c(ccc(-c4ccncc4)c3=O)[C@@H]2N1Cc1cc(F)ccc1F`, the reporter increase was -2.84% (inactive).
With `C[C@@H](O)C#Cc1cnc2c(c1)C(=O)N([C@@H](C)CO)C[C@H](C)[C@H](CN(C)C(=O)c1ccccc1F)O2` the figure was -1.43% (inactive); with `NNC(=O)C1CCCn2c1nc1sc3c(c1c2=O)CCCC3` (stereo not given), 2.26% (inactive); with `CCOC(OCC)c1ccc(/C=C\c2nccc(N)n2)cc1`, 46.6% (active).
`C[C@@H]1CCCCO[C@@H](CN(C)Cc2ccncc2)[C@H](C)CN([C@H](C)CO)C(=O)c2cc(N(C)C)ccc2O1`: the reporter increase is -12.3% (inactive).
Then `C[C@@H]1CCCCO[C@H](CN(C)C(=O)CCC(F)(F)F)[C@H](C)CN([C@@H](C)CO)C(=O)c2cc(NC(=O)CCCCCC(=O)Nc3ccccc3N)ccc2O1`, with 1.1% (inactive); and `CC(C)NC(=O)Nc1ccc2c(c1)C(=O)N(C)[C@@H]1CC[C@H](CC(=O)NCC3CCCCC3)O[C@@H]1CO2`, with 7.05% (inactive); and `Cc1ccc(OC(=O)c2c(C)nn(-c3ccccc3)c2C)cc1`, with 65% (active).
On to `CCn1c(SCC(=O)Nc2nccs2)nnc1-c1ccncc1`, for which the reporter increase is -8.57% (inactive).
